PubChem BioAssay (NCI)
This is part of a sample that, as a whole, favours compounds with a hit. Of some 79,000 tested, about 15% had one in any assay. Unmarked numbers belong to inactive results. Activity calls are given as the source filed them. No stated cut-off is given here; in the data, active means growth inhibition above about 70%; inactive means the rest.

Assays:
[1] = NCI Yeast Anticancer Drug Screen. Data for the rad50 strain (AID 155);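 further: 0% = growth of vehicle-only cultures of the same strain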; details: S. cerevisiae rad50 strain growth inhibition, stronger effect = higher value
Procedure, shortened: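 A DNA repair-deficient yeast mutant serves as the test organism; compound-induced growth inhibition is calculated against vehicle-treated cells.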

[2] = NCI Yeast Anticancer Drug Screen. Data for the mec2-1 strain (AID 157); details: S. cerevisiae mec2-1 strain, stronger effect = higher value
Procedure, shortened: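 Test agents were screened against the mec2-1 yeast strain, with defined DNA repair or cell cycle alteration. Growth was scored as inhibition against vehicle-only controls.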

[3] = NCI Yeast Anticancer Drug Screen. Data for the sgs1 mgt1 strain (AID 161);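 further: 0% = growth of cultures given vehicle only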; details: S. cerevisiae sgs1 mgt1 strain, stronger effect = higher value
Procedure, shortened: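 Test agents were incubated with a DNA-repair-mutant yeast strain. Growth was then read and compared against vehicle-treated controls.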

[4] = NCI Yeast Anticancer Drug Screen. Data for the cln2 rad14 strain (AID 165);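 further: 0% = growth equal to vehicle treated cultures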; details: S. cerevisiae cln2 rad14 strain, stronger effect = higher value
Procedure, shortened: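 Growth of compound-exposed yeast (cln2 rad14 genotype) measured and expressed as inhibition relative to vehicle.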

[5] = NCI Yeast Anticancer Drug Screen. Data for the bub3 strain (AID 167); details: S. cerevisiae bub3 mutant strain, stronger effect = higher value
Procedure, shortened: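 Inhibition values come from growth of compound-treated mutant yeast normalised to vehicle-treated controls.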

[6] = NCI Yeast Anticancer Drug Screen. Data for the mlh1 rad18 strain (AID 175); details: S. cerevisiae mlh1 rad18 strain growth inhibition, stronger effect = higher value
Procedure, shortened: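 In this whole-cell yeast screen, a strain with altered DNA damage repair is challenged with compound, and its growth is measured against matched vehicle-treated controls.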

[7] = at 5.0 µM (retest, dose inferred, filed as 0.5)
[8] = at 50.0 µM (retest, dose inferred, filed as 5.0)

| Compound | growth inhibition [1, 7] [%] | growth inhibition [1, 8] | growth inhibition ([1]; at 50.0 µM) | growth inhibition [2, 7] | growth inhibition [2, 8] | growth inhibition ([2]; at 50.0 µM) | growth inhibition [3, 7] | growth inhibition [3, 8] | growth inhibition ([3]; at 50.0 µM) | growth inhibition [4, 7] [%] | growth inhibition [4, 8] | growth inhibition ([4]; at 50.0 µM) | growth inhibition [5, 7] | growth inhibition [5, 8] | growth inhibition ([5]; at 50.0 µM) | growth inhibition [6, 7] | growth inhibition [6, 8] | growth inhibition ([6]; at 50.0 µM) |
| --- | --- | --- | --- | --- | --- | --- | --- | --- | --- | --- | --- | --- | --- | --- | --- | --- | --- | --- |
| O=C(O)c1ccc2c(Br)ccc3c2c1CC3 | 13 | 8% | 77.3% (active) | -13% | 25% | 56.1% | -6% | 16% | 73.5% (active) | -8 | -1% | 18.1% | -2% | 20% | 8.05% | 34% | 35% | 68.6% |
| CCCCCCCCCCCCCCCCCC[N+](C)(C)Cc1ccc(C[N+](C)(C)CCCCCCCCCCCCCCCCCC)cc1 | -5 | 22% | 1.5% | -3% | 7% | 35.3% | 5% | 51% | 71.3% (active) | -2 | -9% | 44.9% | -4% | 11% | 5.05% | -3% | 26% | 8.2% |
| C=CC1(C)CCC2C(=CCC3C(C)(COC4OC(CO)C(O)C(O)C4O)C(O)CCC23C)C1 (stereo not given) | -4 | 99% (active) | 93.2% (active) | -1% | 99% (active) | 93.9% (active) | -3% | 43% | 93.8% (active) | -1 | 70% (active) | 91.5% (active) | 18% | 92% (active) | 93.6% (active) | -3% | 99% (active) | 92.8% (active) |
| O=C(CCC1OCCO1)Nc1cc(NCc2ccccc2)ccc1OCc1ccccc1 | 1 | 48% | 71.2% (active) | 2% | 69% | 57% | -173% | 73% (active) | 89.4% (active) | 0 | 16% | 43.7% | 0% | 39% | 65% | 16% | 68% | 70.2% (active) |
| COc1ccc(NC2Oc3cc4c(cc3C(c3cccc(OC)c3OC)C2C)OCO4)cc1 (stereo not given) | -24 | 17% | 48% | -13% | -15% | 49.5% | -6% | -1% | 47.9% | -10 | 12% | 41.1% | -32% | 13% | 65.3% | -19% | 9% | 71.3% (active) |
| O=C(Nc1ccc(S(=O)(=O)NC2CCCCC2)cc1)OC1CCCCCCC1 | 69 | 74% (active) | 72% (active) | 99% (active) | 81% (active) | 53.2% | 72% (active) | 40% | 77.6% (active) | 12 | 75% (active) | 75% (active) | 92% (active) | 79% (active) | 67% | 90% (active) | 58% | 76.7% (active) |
| CCOC(=O)/C(=C\N1C(=O)/C(=C\C(C)=C\c2ccccc2)SC1=S)C(=O)c1ccccc1 | -8 | 0% | 55% | -10% | 22% | 58% | -3% | 14% | 52.5% | -18 | 2% | 57% | -8% | 39% | 70.2% (active) | -2% | 20% | 77% (active) |
| CC1=CCCc2c1cc1ccc3cccc4ccc2c1c34 | 8 | -6% | 49.5% | -7% | -8% | 79.7% (active) | -4% | 16% | 94.2% (active) | -2 | -8% | 28.1% | -5% | -10% | 91.2% (active) | -11% | -6% | 89.8% (active) |
| O=CC(=O)CC(O)CO (stereo not given) | 0 | 74% (active) | 78.4% (active) | 5% | 69% | 72.9% (active) | 4% | 81% (active) | 67.6% | 1 | 94% (active) | 89.3% (active) | 0% | 87% (active) | 98.7% (active) | -14% | 67% | 76.3% (active) |
| C#CC(CC(C)CC(C)(C)C)NC (stereo not given) | 2 | 91% (active) | 97.2% (active) | 2% | 58% | 85.5% (active) | 0% | 97% (active) | 96.8% (active) | 7 | 53% | 76% (active) | 2% | 86% (active) | 92.3% (active) | 1% | 73% (active) | 96% (active) |
